# Source: the supplement of paper PMC10849652
# Targets with a hit are over-represented here; the source holds about 7,900 in all. About 0.6% of all pairs of compound and target were hits.
# Compound: C1COCCN1CCN2C3=CC=CC=C3N=C2NC(=O)C4=CC(=CC=C4)[N+](=O)[O-] [IRAK-1-4 Inhibitor I]
# Experiment: log2 fold change, soluble protein after heating vs DMSO (PISA); higher = thermal stabilisation; K562 cells, 10 uM, 30 min; active = over 0.2 and 3.5 SD of the protein, either way, in both replicates (recomputed)
# Method in brief: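 Values are thermal stability changes relative to control samples and are taken from duplicates. They are stated as log2 fold changes. Before quantification by TMTpro 16plex LC-MS/MS with equalised channel sums, K562 cells at 2×10^6 cells/mL were treated with 10 μM compound for 30 min, heated in aliquots for 3 min across 48°C-58°C, pooled, extracted in PBS with 0.5% NP-40 at 4°C, and centrifuged at 21,000xg for 90 min to give the soluble supernatant.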
# Sequence of UniProt O75116 (O75116 whole entry, looked up): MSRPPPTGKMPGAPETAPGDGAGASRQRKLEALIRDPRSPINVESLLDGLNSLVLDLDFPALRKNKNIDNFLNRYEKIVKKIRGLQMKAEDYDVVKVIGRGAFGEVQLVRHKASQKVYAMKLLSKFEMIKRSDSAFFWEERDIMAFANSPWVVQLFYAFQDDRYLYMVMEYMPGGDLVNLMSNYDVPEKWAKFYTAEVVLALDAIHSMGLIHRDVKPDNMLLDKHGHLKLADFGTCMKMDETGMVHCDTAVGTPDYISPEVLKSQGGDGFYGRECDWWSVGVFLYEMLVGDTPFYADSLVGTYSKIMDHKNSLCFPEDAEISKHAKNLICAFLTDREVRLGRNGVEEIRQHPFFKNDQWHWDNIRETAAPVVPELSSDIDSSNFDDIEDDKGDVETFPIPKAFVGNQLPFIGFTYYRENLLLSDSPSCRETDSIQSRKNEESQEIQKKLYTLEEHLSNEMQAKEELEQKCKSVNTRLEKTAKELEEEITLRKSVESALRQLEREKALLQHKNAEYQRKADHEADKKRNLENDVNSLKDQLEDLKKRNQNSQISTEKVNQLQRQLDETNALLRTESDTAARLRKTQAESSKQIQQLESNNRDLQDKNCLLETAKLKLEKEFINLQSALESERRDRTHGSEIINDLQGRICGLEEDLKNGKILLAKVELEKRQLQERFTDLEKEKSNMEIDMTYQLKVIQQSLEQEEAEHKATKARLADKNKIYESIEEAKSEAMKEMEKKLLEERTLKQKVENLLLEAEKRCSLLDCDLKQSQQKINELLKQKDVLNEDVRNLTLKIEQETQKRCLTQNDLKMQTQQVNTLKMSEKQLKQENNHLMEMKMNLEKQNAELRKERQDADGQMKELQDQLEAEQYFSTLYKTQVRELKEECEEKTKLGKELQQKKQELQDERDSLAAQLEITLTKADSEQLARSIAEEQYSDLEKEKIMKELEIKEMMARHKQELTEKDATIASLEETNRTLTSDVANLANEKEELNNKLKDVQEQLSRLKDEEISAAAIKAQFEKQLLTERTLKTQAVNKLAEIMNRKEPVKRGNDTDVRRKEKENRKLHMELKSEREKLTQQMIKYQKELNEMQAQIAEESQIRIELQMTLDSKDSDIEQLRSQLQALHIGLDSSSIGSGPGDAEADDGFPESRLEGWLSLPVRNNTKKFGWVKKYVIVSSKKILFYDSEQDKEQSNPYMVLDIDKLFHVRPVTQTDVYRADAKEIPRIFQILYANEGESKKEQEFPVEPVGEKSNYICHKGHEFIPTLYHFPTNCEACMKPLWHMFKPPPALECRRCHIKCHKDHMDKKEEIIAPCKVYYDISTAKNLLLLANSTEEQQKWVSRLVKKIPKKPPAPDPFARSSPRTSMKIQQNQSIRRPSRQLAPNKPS
# Sequence of UniProt Q8TBN0 (Q8TBN0 whole entry, looked up): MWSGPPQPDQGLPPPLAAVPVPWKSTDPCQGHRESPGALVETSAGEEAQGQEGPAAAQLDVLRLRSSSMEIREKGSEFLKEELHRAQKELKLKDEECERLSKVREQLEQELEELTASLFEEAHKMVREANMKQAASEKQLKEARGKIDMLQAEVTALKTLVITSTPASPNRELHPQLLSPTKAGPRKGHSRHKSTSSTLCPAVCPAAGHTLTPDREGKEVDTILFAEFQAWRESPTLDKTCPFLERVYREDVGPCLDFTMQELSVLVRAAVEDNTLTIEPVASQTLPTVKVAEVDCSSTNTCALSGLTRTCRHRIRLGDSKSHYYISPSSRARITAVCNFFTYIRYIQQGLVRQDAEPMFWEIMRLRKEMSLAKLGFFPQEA
# Sequence of UniProt O00560 (O00560 whole entry, looked up): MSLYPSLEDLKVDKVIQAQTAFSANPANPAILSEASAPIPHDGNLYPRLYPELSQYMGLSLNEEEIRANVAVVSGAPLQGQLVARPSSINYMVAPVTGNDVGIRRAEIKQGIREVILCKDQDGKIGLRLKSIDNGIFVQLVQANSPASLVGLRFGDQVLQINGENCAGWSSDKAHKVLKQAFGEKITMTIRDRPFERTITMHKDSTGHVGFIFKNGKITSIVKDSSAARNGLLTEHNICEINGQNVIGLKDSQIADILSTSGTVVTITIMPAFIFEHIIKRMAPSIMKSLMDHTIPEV
# Sequence of UniProt Q8WXD2 (Q8WXD2 whole entry, looked up): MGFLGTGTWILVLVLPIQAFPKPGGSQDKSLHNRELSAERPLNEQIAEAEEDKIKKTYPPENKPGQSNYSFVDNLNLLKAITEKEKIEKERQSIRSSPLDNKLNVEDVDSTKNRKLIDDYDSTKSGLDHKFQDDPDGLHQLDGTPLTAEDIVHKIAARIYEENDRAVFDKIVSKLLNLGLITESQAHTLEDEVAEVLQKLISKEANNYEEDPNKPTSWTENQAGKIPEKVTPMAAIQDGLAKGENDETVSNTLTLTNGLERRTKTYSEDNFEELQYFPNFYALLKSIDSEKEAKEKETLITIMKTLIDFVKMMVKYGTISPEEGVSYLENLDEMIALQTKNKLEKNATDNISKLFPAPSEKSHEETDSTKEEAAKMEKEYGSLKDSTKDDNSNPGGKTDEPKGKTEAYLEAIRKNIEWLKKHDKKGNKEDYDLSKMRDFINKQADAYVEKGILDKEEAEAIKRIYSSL
# Sequence of UniProt P63208 (P63208 whole entry, looked up): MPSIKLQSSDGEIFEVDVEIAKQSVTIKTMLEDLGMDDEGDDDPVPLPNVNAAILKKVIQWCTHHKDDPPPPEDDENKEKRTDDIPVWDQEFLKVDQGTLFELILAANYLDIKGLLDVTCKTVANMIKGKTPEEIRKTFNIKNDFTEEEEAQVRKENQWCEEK
# Sequence of UniProt Q96T23 (Q96T23 whole entry, looked up): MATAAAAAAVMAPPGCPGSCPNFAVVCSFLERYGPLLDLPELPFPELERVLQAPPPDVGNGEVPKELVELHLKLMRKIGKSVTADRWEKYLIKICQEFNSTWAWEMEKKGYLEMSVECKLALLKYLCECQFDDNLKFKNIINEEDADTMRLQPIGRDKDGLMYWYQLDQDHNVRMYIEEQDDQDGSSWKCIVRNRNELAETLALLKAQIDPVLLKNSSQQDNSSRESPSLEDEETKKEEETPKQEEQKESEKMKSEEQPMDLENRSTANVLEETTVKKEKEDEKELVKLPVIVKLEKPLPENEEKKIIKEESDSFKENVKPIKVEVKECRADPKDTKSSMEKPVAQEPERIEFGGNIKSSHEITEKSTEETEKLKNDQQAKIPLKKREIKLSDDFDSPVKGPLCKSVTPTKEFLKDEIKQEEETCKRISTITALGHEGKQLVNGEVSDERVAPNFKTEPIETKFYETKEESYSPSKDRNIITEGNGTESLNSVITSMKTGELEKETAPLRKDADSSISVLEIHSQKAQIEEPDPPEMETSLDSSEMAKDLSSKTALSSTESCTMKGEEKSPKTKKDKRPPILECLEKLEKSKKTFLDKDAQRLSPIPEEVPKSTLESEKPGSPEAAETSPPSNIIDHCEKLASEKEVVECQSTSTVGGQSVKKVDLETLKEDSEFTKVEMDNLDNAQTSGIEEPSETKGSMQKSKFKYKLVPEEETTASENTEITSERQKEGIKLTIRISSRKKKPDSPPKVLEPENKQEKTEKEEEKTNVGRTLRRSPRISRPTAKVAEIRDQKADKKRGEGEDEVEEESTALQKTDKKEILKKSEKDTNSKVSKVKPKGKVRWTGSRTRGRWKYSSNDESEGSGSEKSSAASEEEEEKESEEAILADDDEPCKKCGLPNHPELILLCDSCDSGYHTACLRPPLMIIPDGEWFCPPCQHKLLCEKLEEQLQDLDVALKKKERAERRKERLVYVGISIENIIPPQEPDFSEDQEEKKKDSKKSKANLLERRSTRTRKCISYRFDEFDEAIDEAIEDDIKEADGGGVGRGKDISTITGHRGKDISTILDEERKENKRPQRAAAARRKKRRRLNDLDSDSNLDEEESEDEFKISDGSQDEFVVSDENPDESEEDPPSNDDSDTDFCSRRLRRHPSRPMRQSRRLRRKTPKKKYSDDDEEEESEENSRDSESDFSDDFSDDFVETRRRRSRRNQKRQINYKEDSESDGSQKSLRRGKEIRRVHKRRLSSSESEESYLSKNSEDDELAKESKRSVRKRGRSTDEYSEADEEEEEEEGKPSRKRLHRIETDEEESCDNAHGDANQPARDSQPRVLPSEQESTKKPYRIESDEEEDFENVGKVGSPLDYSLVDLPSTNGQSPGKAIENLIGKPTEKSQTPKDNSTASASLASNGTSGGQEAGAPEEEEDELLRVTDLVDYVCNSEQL
# Sequence of UniProt Q13530 (Q13530 whole entry, looked up): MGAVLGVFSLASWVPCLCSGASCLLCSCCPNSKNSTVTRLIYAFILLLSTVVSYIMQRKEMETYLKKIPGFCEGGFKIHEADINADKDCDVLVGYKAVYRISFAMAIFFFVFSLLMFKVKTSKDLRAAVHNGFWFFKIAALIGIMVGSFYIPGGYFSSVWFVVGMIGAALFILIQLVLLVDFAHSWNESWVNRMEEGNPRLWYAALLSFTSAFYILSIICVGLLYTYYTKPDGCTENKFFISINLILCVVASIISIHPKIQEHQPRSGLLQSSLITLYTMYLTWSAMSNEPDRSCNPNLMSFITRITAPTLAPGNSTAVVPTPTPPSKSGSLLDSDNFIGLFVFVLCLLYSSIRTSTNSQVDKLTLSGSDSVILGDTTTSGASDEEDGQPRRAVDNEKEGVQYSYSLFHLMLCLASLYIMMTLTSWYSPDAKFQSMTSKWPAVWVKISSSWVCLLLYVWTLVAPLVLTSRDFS
# Sequence of UniProt Q8WWV3 (Q8WWV3 whole entry, looked up): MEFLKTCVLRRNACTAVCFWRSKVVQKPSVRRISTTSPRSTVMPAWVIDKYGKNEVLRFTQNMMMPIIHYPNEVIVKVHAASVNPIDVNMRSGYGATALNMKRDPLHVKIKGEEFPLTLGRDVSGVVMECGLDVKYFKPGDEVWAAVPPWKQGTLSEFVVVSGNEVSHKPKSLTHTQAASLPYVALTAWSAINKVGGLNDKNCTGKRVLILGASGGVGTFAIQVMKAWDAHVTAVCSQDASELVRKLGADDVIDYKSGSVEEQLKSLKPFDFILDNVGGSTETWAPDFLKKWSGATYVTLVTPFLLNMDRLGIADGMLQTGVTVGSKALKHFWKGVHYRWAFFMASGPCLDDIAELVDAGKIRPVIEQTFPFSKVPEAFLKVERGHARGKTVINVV
row,Target,log2 fold change
1,ROCK2 (UniProt O75116),-0.037 (inactive)
2,SCCPDH (UniProt Q8NBX0),-0.005 (inactive)
3,RB1 (UniProt P06400),0.015 (inactive)
4,RAB3IL1 (UniProt Q8TBN0),0.018 (inactive)
5,SDCBP (UniProt O00560),0.021 (inactive)
6,RTN4IP1 (UniProt Q8WWV3),-0.036 (inactive)
7,SGPL1 (UniProt O95470),-0.05 (inactive)
8,RPS14 (UniProt P62263),-0.178 (inactive)
9,RAD51 (UniProt Q06609),0.017 (inactive)
10,SH3GLB2 (UniProt Q9NR46),0.028 (inactive)
11,RPS5 (UniProt P46782),-0.137 (inactive)
12,RAD50 isoform 2 (UniProt Q92878),-0.005 (inactive)
13,RPS13 (UniProt P62277),-0.096 (inactive)
14,RHOA (UniProt P61586),0.108 (inactive)
15,SLC12A9 (UniProt Q9BXP2),0.112 (inactive)
16,SCG3 (UniProt Q8WXD2),-0.003 (inactive)
17,RSF1 (UniProt Q96T23),-0.188 (inactive)
18,RPS3 (UniProt P23396),-0.091 (inactive)
19,RPS6KA1 isoform 2 (UniProt Q15418),-0.013 (inactive)
20,RRAGC (UniProt Q9HB90),0.033 (inactive)
21,SERINC3 (UniProt Q13530),-0.006 (inactive)
22,RBM25 (UniProt P49756),0.031 (inactive)
23,SKP1 (UniProt P63208),0.069 (inactive)
